According to PubChem BioAssay AID1159580 (chemical genetic matrix, 2015):
“And” between values parts separate entries of the source, which are not always exact repeats. Equal entries are not always repeated. Hit rate of the full screen: of about 5,500 compounds, about 2,000 (36%) were called active. Not shown: some 18% with an inconclusive outcome. Rule as the data show it: active = normalized growth mostly below about 0.91 (no sharp cut-off); inconclusive = no clear call, values can overlap the other calls; inactive = mostly above about 0.92. Some of the results follow.

Experiment: chemical genetic growth profiling, strain panel (AID 1159580);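 also: tested at 20 µM; growth read once vehicle control cultures reached saturation at 30 °C; 1 = growth at the plate median or of vehicle wells; lower values mean less growth of the strain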
Conditions: S. cerevisiae deletion strains, growth OD

Measured: normalized growth

Nc1c(Br)cc(Br)cc1CNC1CCC(O)CC1 (centres undefined)
inactive: locus YAL021C, strain ccr4, stronger effect = lower value 1.01 | locus YAL026C, strain drs2, stronger effect = lower value 0.968 | locus YAL030W, strain snc1, stronger effect = lower value 1.01 | locus YBL061C, strain skt5, stronger effect = lower value 1.02 | locus YBR009C, strain hhf1, stronger effect = lower value 1.03 | locus YBR021W, strain FUR4, stronger effect = lower value 0.996 | locus YBR023C, strain chs3, stronger effect = lower value 1.01 | locus YBR171W, strain sec66, stronger effect = lower value 1.02 | locus YBR229C, strain ROT2, stronger effect = lower value 1.01 | locus YBR231C, strain swc5, stronger effect = lower value 1.01 | locus YBR279W, strain paf1, stronger effect = lower value 1.01 | locus YCL011C, strain gbp2, stronger effect = lower value 1.02 | locus YCL016C, strain dcc1, stronger effect = lower value 1.01 | locus YCL029C, strain bik1, stronger effect = lower value 1 | locus YCL061C, strain MRC1, stronger effect = lower value 1.02 | locus YCL069W, strain vba3, stronger effect = lower value 1.02 | locus YCR088W, strain abp1, stronger effect = lower value 1.02 | locus YDL005C, strain med2, stronger effect = lower value 1.02 | locus YDL035C, strain GPR1, stronger effect = lower value 1.01 | locus YDL040C, strain nat1, stronger effect = lower value 0.992 | locus YDL074C, strain BRE1, stronger effect = lower value 1.01 | locus YDL101C, strain DUN1, stronger effect = lower value 1.02 | locus YDL134C, strain PPH21, stronger effect = lower value 1.01 | locus YDL185W, strain tfp1, stronger effect = lower value 0.996 | locus YDL192W, strain arf1, stronger effect = lower value 0.995 | locus YDR001C, strain nth1, stronger effect = lower value 1.01 | locus YDR069C, strain doa4, stronger effect = lower value 0.985 | locus YDR101C, strain arx1, stronger effect = lower value 0.985 | locus YDR137W, strain rgp1, stronger effect = lower value 0.949 | locus YDR150W, strain NUM1, stronger effect = lower value 1 | locus YDR159W, strain sac3, stronger effect = lower value 0.997 | locus YDR162C, strain NBP2, stronger effect = lower value 1.01 | locus YDR195W, strain ref2 1 | locus YDR297W, strain sur2, stronger effect = lower value 0.982 | locus YDR318W, strain mcm21, stronger effect = lower value 1 | locus YDR334W, strain swr1, stronger effect = lower value 1.02 | locus YDR335W, strain msn5, stronger effect = lower value 0.992 | locus YDR388W, stronger effect = lower value 1.01 | locus YDR392W, strain spt3, stronger effect = lower value 0.966 | locus YDR502C, strain sam2, stronger effect = lower value 0.991 | locus YEL003W, strain gim4, stronger effect = lower value 1.01 | locus YEL037C, strain rad23, stronger effect = lower value 1.02 | locus YEL061C, strain CIN8 (second series), stronger effect = lower value 1.02 | locus YEL061C, strain CIN8, stronger effect = lower value 1.01 | locus YER015W, strain faa2, stronger effect = lower value 1.02 | locus YER016W, strain bim1, stronger effect = lower value 1 | locus YER110C, stronger effect = lower value 1 | locus YER111C, strain swi4, stronger effect = lower value 1.02 | locus YER155C, strain BEM2 (second series), stronger effect = lower value 0.992 | locus YER155C, strain BEM2, stronger effect = lower value 1.01 | locus YER167W, strain BCK2, stronger effect = lower value 1.02 | locus YFR010W, strain ubp6, stronger effect = lower value 1.03 | locus YGL078C, strain dbp3, stronger effect = lower value 0.98 | locus YGL086W, strain mad1, stronger effect = lower value 0.996 | locus YGL167C, strain pmr1, stronger effect = lower value 1 | locus YGL173C, strain kem1, stronger effect = lower value 1.03 | locus YGL227W, strain vid30, stronger effect = lower value 1.01 | locus YGL240W, strain doc1, stronger effect = lower value 0.981 | locus YGL248W, strain PDE1, stronger effect = lower value 0.997 | locus YGL253W, strain hxk2, stronger effect = lower value 1.01 | locus YGR078C, strain PAC10, stronger effect = lower value 0.994 | locus YGR135W, strain pre9, stronger effect = lower value 0.984 | locus YGR252W, strain gcn5, stronger effect = lower value 0.955 | locus YHR013C, strain ard1, stronger effect = lower value 1.02 | locus YHR027C, strain rpn1, stronger effect = lower value 1 | locus YHR030C, strain SLT2, stronger effect = lower value 1 and 1.04 | locus YHR079C, strain IRE1 (second series), stronger effect = lower value 1.01 | locus YHR079C, strain IRE1, stronger effect = lower value 1.03 | locus YHR094C, strain hxt1, stronger effect = lower value 0.998 | locus YHR129C, strain ARP1, stronger effect = lower value 1.01 | locus YHR142W, strain chs7, stronger effect = lower value 1.02 | locus YHR200W, strain rpn10, stronger effect = lower value 0.999 | locus YIL066C, strain RNR3, stronger effect = lower value 1 | locus YIL073C, strain SPO22, stronger effect = lower value 1.04 | locus YIL125W, strain kgd1, stronger effect = lower value 0.999 | locus YIR030C, strain dcg1, stronger effect = lower value 0.997 | locus YJL092W, strain hpr5, stronger effect = lower value 1.02 | locus YJL095W, strain BCK1 (second series), stronger effect = lower value 0.98 | locus YJL095W, strain BCK1, stronger effect = lower value 0.973 and 1.04 | locus YJL115W, strain asf1, stronger effect = lower value 1.02 | locus YJL129C, strain trk1, stronger effect = lower value 1.02 | locus YJL134W, strain LCB3, stronger effect = lower value 1.01 | locus YJL154C, strain vps35, stronger effect = lower value 1.02 | locus YJL164C, strain tpk1, stronger effect = lower value 1.01 | locus YJL166W, strain qcr8, stronger effect = lower value 1.02 | locus YJL168C, strain set2, stronger effect = lower value 1 | locus YJL187C, strain SWE1 (second series), stronger effect = lower value 0.993 | locus YJL187C, strain SWE1, stronger effect = lower value 0.988 | locus YJR043C, strain POL32, stronger effect = lower value 1.02
